92 compounds from PubChem BioAssay AID878 (University of Pittsburgh Molecular Library Screening Center, 2007) can be followed below.

The structures appear in SMILES notation. Out of some 200,000 compounds screened, about 65 (0.03%) were called active.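 The calls were made as follows: active = activation of at least 50% relative to the plate's high and low controls in the primary single-dose screen; inactive = activation below 50%.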 Only a selection was taken, and actives are over-represented in it overall.

The experiment is described as follows: compounds producing H2O2 with reducing agent – biochemical, NIH compound library profiling, artefact control for MLSCN library redox annotation, primary screen (AID 878).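 Also: compound incubated with DTT at 0.8 mM final as the reducing agent.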 The note with it: DTT-dependent redox cycling H2O2, phenol red/HRP absorbance; at 10 µM; active compounds read high; 100% = 100 µM peroxide control, 0% = buffer.
On to `COC(=O)c1c(NC(=O)CN2CCN(S(=O)(=O)c3ccccc3[N+](=O)[O-])CC2)sc2c1CCC(C)C2` (configuration not stated), for which the activation was 0.62% (inactive).

On to `CC(=O)C1(C)N(O)C(C)(C)C(c2cccs2)=[N+]1[O-]` (configuration not stated), for which the activation is 0.23% (inactive). For `Cc1ccc(S(=O)(=O)/N=C(/Nc2ccc3[nH]c(=O)[nH]c3c2)c2ccccc2)cc1`, the activation was -0.98% (inactive). For `CCC(NC(=O)c1ccccc1NC(=O)c1ccccc1)C(=O)NNC(=O)CSc1nc2ccccc2o1` (configuration not stated), the activation is -0.15% (inactive). The result for `Cc1cc(NC(=O)CSCc2ccccc2C)no1` reads -0.39% (inactive); that for `COc1ccc(C(=O)Nc2sc(C)c(C)c2CN2CCOCC2)cc1`, -0.23% (inactive). Regarding `O=C(CN1CCCCCC1)Nc1ccc(Br)cc1Br`, the activation is 0.33% (inactive). Turning to `CCn1ccnc1CN1CCCC(C(=O)c2ccc3c4c(cccc24)CC3)C1` (configuration not stated), the activation was -1.32% (inactive). The result for `CCOC(=O)c1c(N)nn(C(=O)c2ccccc2)c1-c1ccccc1` reads -2.05% (inactive); that for `CCC(=O)N(Cc1cc2ccccc2[nH]c1=O)c1ccc(OC)cc1`, -0.34% (inactive). For the compound `Cc1ccc(C(C)(C)C)c(OCCCCN2CCCC2)c1`, the activation is 0.04% (inactive). As for `CC(C)NC(=O)c1ccccc1S(=O)c1ccccc1C#N` (configuration not stated), the activation is 0.13% (inactive).

With `O=C(Oc1cccc(N2C(=O)C3C4c5ccccc5C(c5ccccc54)C3C2=O)c1)c1ccco1` (configuration not stated), the activation is 0.92% (inactive). Turning to `CCC1CCCCN1C(=O)CSc1nc(C)cc(C)n1` (configuration not stated), the activation was -1.65% (inactive). `CCc1ccc(CN(C)C(=O)CCc2nnc(-c3ccc(-c4ccccc4)cc3)o2)nc1`: the activation was -1.14% (inactive). On to `C=CCn1nc(-c2ccccc2)c2c(C)onc2c1=O`, for which the activation was -0.48% (inactive). Take `CCCCN=C1C([N+](=O)[O-])=CC=C2C1=NC1(CCCCC1)N2O`: the activation was 0.33% (inactive).

Regarding `C=CCNC(=S)NNC(=O)COc1c(Cl)cc(Cl)cc1Cl`, the activation was 0.34% (inactive). The result for `CN(C)/C=C(/C(=O)c1ccc(F)cc1)S(=O)(=O)c1ccc(F)cc1` reads -0.68% (inactive). Consider `COc1ccc(CCNC(=O)C(=O)NCc2ccccc2C)cc1OC`, for which the activation is -0.24% (inactive). `CCOC(=O)C1CCN(S(=O)(=O)c2cc(F)ccc2OC)CC1`: the activation was -0.4% (inactive). Turning to `CCC1=NN(C(=O)Cc2ccc([N+](=O)[O-])cc2)C(O)(c2ccc(Br)cc2)C1` (configuration not stated), the activation is 0.2% (inactive). Consider `CNC(=O)C(=O)N/N=C/c1ccccn1`, for which the activation was 0.83% (inactive). Consider `COCCn1c(C)cc(C(=O)COC(=O)/C=C/c2cccc(OC)c2)c1C`, for which the activation was 0.06% (inactive). On to `Cc1ccccc1NC(=O)c1ccc(COc2ccc3c(C)cc(=O)oc3c2)cc1`, for which the activation is 0.57% (inactive). As for `CCOC(=O)c1c(C)[nH]c(=S)c(C#N)c1-c1ccccc1`, the activation is -0.47% (inactive).

In the case of `COc1ccc(CS(=O)/C(Cl)=C(/Cl)C(=O)Nc2ccc(OC)nc2)cc1` (configuration not stated), the activation was 0.27% (inactive). The result for `O=C(N/N=C1\CCSC1)c1cc(Cl)ccc1O` reads -0.43% (inactive); that for `COC(=O)c1c(C)[nH]c(C(=O)/C=C/c2ccc(Cl)cc2)c1C`, 0.44% (inactive); that for `CNc1ccc(SC#N)cc1`, -1.28% (inactive). As to `CO/N=C/CC(=O)c1ccc(OC)cc1`, the activation was -0.35% (inactive).

For `Cc1cc(NC(=O)CSc2nc3c(cc2C#N)CCCCC3)no1`, the activation is -0.92% (inactive).

Turning to `CCN1CCN(CC(=O)c2cc(OC)c(OC)c(OC)c2)CC1`, the activation was -2.87% (inactive). As for `Cc1ccc(C(=O)NC(C)c2ccccc2)cc1Br` (configuration not stated), the activation is -0.27% (inactive). The result for `CC(C)Cn1c(N)c(C(=O)COC(=O)CN2C(=O)C3CC=CCC3C2=O)c(=O)n(C)c1=O` (configuration not stated) reads -0.26% (inactive). `Oc1cccc2ccc(/C=C/c3ccc(Br)s3)nc12`: the activation was -0.18% (inactive). Turning to `Cc1ccc(CNC(=O)COc2ccc3c(c2)CCC3)cc1`, the activation is -0.27% (inactive). `Cc1ccc(OCC(=O)OC(C)CN(C)Cc2ccccc2)cc1` (configuration not stated): the activation was -0.15% (inactive). As to `O=C(COC(=O)c1ccc(F)cc1)Nc1nc2ccc([N+](=O)[O-])cc2s1`, the activation was -0.91% (inactive). Take `Cc1ccc(-c2cc(=O)c3ccc(Cl)cc3[nH]2)cc1`: the activation was -1.26% (inactive). The result for `CN(/C(=N/S(=O)(=O)c1cccs1)c1ccccc1)c1ccc(O)cc1` reads -0.71% (inactive). The result for `CCOC(=O)Nc1ccc(S(=O)(=O)N(C)C(C)C)cc1` reads 0.17% (inactive); that for `COc1cc(CN2CCN(Cc3ccc(C)cc3)CC2)c([N+](=O)[O-])cc1OC`, -0.34% (inactive); that for `COC(=O)C1=C(C(=O)OC)C(c2cc([N+](=O)[O-])ccc2O)c2sc(=O)[nH]c2S1` (configuration not stated), 0.35% (inactive).

For `O=C(Cc1ccccc1)NNC(=O)C1CCN(c2ncccn2)CC1`, the activation is -0.49% (inactive).

`CCN(CC(=O)NCc1cccs1)S(=O)(=O)c1ccc(NC(C)=O)cc1`: the activation was -2.2% (inactive).

Consider `C=CCn1c(COc2ccc(F)cc2)nnc1SCC(=O)Nc1cccc(S(N)(=O)=O)c1`, for which the activation was -0.73% (inactive). Turning to `CCC(=O)/C(=C(/O)c1ccccc1)c1nc2ccccc2[nH]1`, the activation was -0.31% (inactive).

Take `CCCCN1C(=O)/C(=C/C=C2/C=Cc3ccccc3N2CC)SC1=S`: the activation was 1.26% (inactive).

Regarding `Cc1ccc(S(=O)(=O)C2C(=O)NC3(C)CC2c2ccccc2O3)cc1` (configuration not stated), the activation is 0.78% (inactive). The result for `CCOc1ccc(N(CC(=O)NC2CCCCCC2)S(=O)(=O)c2c(C)[nH]c(=O)[nH]c2=O)cc1` reads -0.79% (inactive); that for `CCc1cccc(OC2OC(CO)C(O)C(O)C2NC(C)=O)c1` (configuration not stated), -0.96% (inactive). As for `COc1ccc2nc(Nc3nc(-c4ccncc4)cs3)sc2c1`, the activation was -0.22% (inactive). With `CSc1ccc(/C=N\NC(=O)CC(=O)NC(C)C)cc1`, the activation is -0.35% (inactive). The result for `CCCCNC(=O)CCn1c(=O)c2ccccc2n(Cc2cc(C)ccc2C)c1=O` reads 0.21% (inactive); that for `COc1ccc(NC(=O)c2cc3nc(-c4ccccc4)cc(C)n3n2)cc1OC`, -0.08% (inactive). Regarding `CCOCCCNC(=O)C(=O)NCCCOCC`, the activation is -0.48% (inactive).

For the compound `C/[N+]([O-])=C\c1ccc([N+](=O)[O-])o1`, the activation was 0.48% (inactive). The result for `COCCNC(=O)c1ccc(N2CCC3(CC2)OCCO3)c([N+](=O)[O-])c1` reads 0.43% (inactive); that for `O=C(CNC(=O)c1cc(=O)[nH]c2ccccc12)Nc1ccc(F)c(F)c1`, 0.25% (inactive). For `Cc1cc(C)cc(NC(=O)N2CCCCCCC2)c1`, the activation is -0.28% (inactive). With `C=CCn1c2ccccc2c2nnc(SCc3[nH]c(=O)[nH]c3C(=O)CCCCC(=O)OCC)nc21`, the activation was 0.68% (inactive). The result for `Cc1ccc(-n2c(C)cc(/C=N\NC(=O)CC(=O)NC(C)C)c2C)cc1` reads 0.08% (inactive).

Regarding `CCOC(=O)C1(O)CC(C)=NN1C(=O)c1cccc(Br)c1` (configuration not stated), the activation is -0.77% (inactive). For the compound `Cc1c(NC(=S)NCc2ccc(F)cc2)cccc1[N+](=O)[O-]`, the activation was 0.02% (inactive). With `CCN(CC)C(=O)c1sc2nc(-c3ccccc3)ccc2c1N`, the activation was 0.13% (inactive). The result for `O=C(NC1CCCCCC1)c1cccnc1Sc1ccc(Cl)cc1` reads -0.04% (inactive); that for `COCCCn1c(SCC(=O)Nc2ccccc2)nnc1-c1ccncc1`, 0.72% (inactive). Take `COc1ccccc1C(=O)Nc1ccc(OCc2nnc3c4ccccc4c(C)nn23)cc1`: the activation is -0.13% (inactive).

With `CN(C)CCCO/N=C(\c1ccccc1)c1ccncc1`, the activation was 0.18% (inactive). In the case of `O=C(NC(=S)Nc1ccc(NC(=O)c2cccs2)cc1)c1ccc([N+](=O)[O-])cc1`, the activation is 0.63% (inactive). Take `Cc1ccc(NC(=O)c2oc(=O)c3ccccc3c2-c2ccccc2)c(C)c1`: the activation is -0.2% (inactive). As for `COc1cc(/C=C/C(=O)OCC(=O)NC(=O)NCc2ccccc2)ccc1OCC#N`, the activation was -0.39% (inactive).

Consider `CN(c1ccc2nc3ccccc3c(=O)n2n1)C1CCCCC1`, for which the activation was -0.26% (inactive).

Take `CCCCC(O)(CCCC)C(=O)NN(C(=O)CCl)c1ccccc1`: the activation was 0.06% (inactive). The result for `COc1ccc(/C=C/C(=O)c2ccc(NS(=O)(=O)c3ccc(C)cc3)cc2)cc1O` reads 0.57% (inactive). The result for `CCCC1(C(=O)OCC)NC(c2ccc(N(C)C)cc2)C2C(=O)N(c3ccc4c(c3)OCCO4)C(=O)C21` (configuration not stated) reads 0.78% (inactive); that for `COC(=O)c1ccccc1NC(=O)C1CC(=O)N(c2ccc(OC)cc2)C1` (configuration not stated), -0.76% (inactive); that for `COc1ccc(CC(=O)N2N=C(C)CC2(O)C(F)(F)F)cc1` (configuration not stated), -0.18% (inactive). For the compound `Cc1ccc(CC(=O)Nc2ccc(OC(F)F)c(Cl)c2)cc1C`, the activation was 0.61% (inactive). As to `COc1cc(NC(=S)NCc2ccco2)c(OC)cc1Cl`, the activation is -0.01% (inactive). Turning to `CN(C)c1ccc(-n2cccc2/C=N/n2cnnc2)cc1`, the activation was -0.65% (inactive).

As to `Cc1cc(C)cc(N(CC(=O)N2CC=C(c3ccccc3)CC2)S(=O)(=O)c2c(C)noc2C)c1`, the activation is -1.64% (inactive). Regarding `COC(=O)/C=C\C(=O)Nc1cccc([N+](=O)[O-])c1`, the activation is 0.27% (inactive). `Cc1cc(C)c(C#N)c(SCC(=O)Nc2ccccc2)n1`: the activation was 0.39% (inactive).

As for `Cc1ccc(C)c(NC(=S)NNC(=S)Nc2ccc(C(C)C)cc2)c1`, the activation is -1.35% (inactive).

As to `CC(=O)N1Cc2ccccc2CC1C(=O)O` (configuration not stated), the activation was 0.61% (inactive). On to `Cc1cccc(OC(=O)c2sc3ncn(C)c(=O)c3c2C)c1`, for which the activation was 0.69% (inactive). For the compound `Cc1ccc(OCC(=O)Nc2cccc3c2CCCC3)cc1C`, the activation was 1.68% (inactive). The result for `Cc1nc(NC(=O)C2CCCCC2)sc1C` reads 1.88% (inactive). As for `C=CCN(Cc1nc(-c2cc(OC)c3c(c2)OCO3)oc1C)C1CCS(=O)(=O)C1` (configuration not stated), the activation is -0.18% (inactive).

`COc1ccc(OC)c(NC(=O)CN(Cc2ccc(Cl)cc2)S(C)(=O)=O)c1`: the activation was -0.61% (inactive).
